32 compounds from the supplement of paper PMC5940239 can be followed below.

The subject of assay [1] is Madurella mycetomatis MM55. The note with it: 7 days.
Assay [2] deals with Madurella mycetomatis MM55. The experiment in a line: IC90; higher = less potent. The note with it: 7 days.
In assay [3] the test system is Madurella mycetomatis MM55. The experiment in a line: percent growth relative to solvent control; higher = less inhibition, active = 20 or less. The note with it: 100 µM; 7 days.

Usually IC50 stands for the concentration at which inhibition is half-maximal. As a reminder, the IC90 is the concentration needed for an effect of 90%. Consider `Cc1[nH]c2ccccc2c1C(c1cccs1)N1CCN(C)CC1` (stereo unspecified), for which the IC50 in assay [1] turned out to be 12.7 µM. The compound also had an IC90 in assay [2] of 47 µM. For the same compound, in assay [3], the percent growth is 4.92% (active).
For `CCCn1c(CNc2ccccc2O)nc2ccccc21`, the percent growth in assay [3] was 91.1% (inactive).
Consider `O=C(Nc1ccc(N2CCNCC2)cc1)c1ccn2ncc(-c3cccc(Cl)c3)c2n1`, for which, in assay [1], the IC50 worked out at 2.95 µM. In addition, the IC90 in assay [2] turned out to be 4.9 µM. In addition, the percent growth in assay [3] is 8.12% (active).
Consider `COC(=O)Nc1nc2cc(C(=O)c3ccccc3)ccc2[nH]1`, for which, in assay [3], the percent growth was 111% (inactive).
With `Brc1cncc(-c2cc(NCCCn3ccnc3)nc(-c3ccccc3)n2)c1`, the concentration for half-maximal inhibition (IC50) in assay [1] amounted to 55 µM. For the same compound, the concentration for an effect of 90% (IC90) in assay [2] was found to be 90.8 µM. Further, in assay [3], the percent growth is -0.251% (active).
Turning to `O=C(Nc1ccc(C(F)(F)F)c(C(F)(F)F)c1)c1cc(Cl)ccc1O`, the half-maximal inhibitory concentration (IC50) in assay [1] worked out at 1.45 µM. Besides, the concentration for an effect of 90% (IC90) in assay [2] was found to be 3.8 µM. The percent growth in assay [3] was -2.39% (active).
For `N#Cc1nc(-c2ccccc2)oc1S(=O)(=O)c1ccc(Cl)cc1`, the percent growth in assay [3] was 31.4% (inactive).
On to `Cc1cc(OCC(=O)NCc2ccccc2)c2cc(Br)ccc2n1`, for which the IC50 in assay [1] was 67.9 µM. Further, in assay [2], the IC90 was 100 µM. Besides, the percent growth in assay [3] is 15.1% (active).
In the case of `CC(=O)Nc1ccc(-c2noc(CC3CCCN(Cc4cccc(F)c4C)C3)n2)cc1` (stereo unspecified), the IC50 in assay [1] is 66.2 µM. The concentration for an effect of 90% (IC90) in assay [2] was found to be 94.5 µM. Besides, in assay [3], the percent growth is 1.89% (active).
With `COc1ccc2nc(C)cc(OCC(=O)NCc3ccccc3)c2c1`, the percent growth in assay [3] was 83.4% (inactive).
As for `O=C(COc1cccc(F)c1)Nc1nc(-c2ccccn2)cs1`, in assay [1], the IC50 was determined as 8.85 µM. Besides, the IC90 in assay [2] was 16.1 µM. Further, in assay [3], the percent growth was 0.599% (active).
On to `CC1=Nc2ccc(Cl)cc2C(c2ccccc2)N1CCNC(=O)CN(C)C` (stereo unspecified), for which the percent growth in assay [3] was 106% (inactive).
As to `CC(C)NCC(=O)Nc1cccc(C(=O)Nc2cccc(C(F)(F)F)c2)c1`, the IC50 in assay [1] is 62 µM. Besides, in assay [2], the IC90 was 93.7 µM. Also, the percent growth in assay [3] is 2.17% (active).
Turning to `N#CCN(CCCCN1CCN(c2ccc(F)cc2)CC1)C(=O)OCc1ccccc1`, the IC50 in assay [1] is 64.3 µM. The IC90 in assay [2] worked out at 93.7 µM. The percent growth in assay [3] was 1.57% (active).
Compound `CC(C)=CCC/C(C)=C\CNCCNC1C2CC3CC(C2)CC1C3` (stereo unspecified) came in with an IC50 in assay [1] of 10.2 µM. Moreover, the IC90 in assay [2] was 19.8 µM. Moreover, the percent growth in assay [3] was 2.78% (active).
Compound `Cc1ccccc1CN1CCC(O)(c2ccc(Cl)c(C(F)(F)F)c2)CC1` displayed an IC50 in assay [1] of 35.5 µM. Besides, the IC90 in assay [2] amounted to 56.3 µM. For the same compound, the percent growth in assay [3] was 1.71% (active).
For `COc1ccc(-c2cc(NC(=O)c3ccc(F)cc3Cl)ccc2OC)cc1`, the IC50 in assay [1] amounted to 31.4 µM. Further, the concentration for an effect of 90% (IC90) in assay [2] was 53 µM. Moreover, in assay [3], the percent growth was 19.5% (active).
For `c1ccc(Oc2ccc(-c3cc(N4CCOCC4)[nH]n3)cc2)cc1`, in that order: 56.9 µM, 95.2 µM and 5.11% (active).
On to `Cc1ccc(NC(=O)c2nc[nH]c2C(=O)Nc2nc3ccccc3[nH]2)c(C)c1`, for which the percent growth in assay [3] was 147% (inactive).
As to `CC1(COc2ccc(N3CCC(Oc4ccc(OC(F)(F)F)cc4)CC3)cc2)Cn2cc([N+](=O)[O-])nc2O1` (stereo unspecified), in assay [3], the percent growth was 111% (inactive).
On the same count and under the same terms, next, `C[C@H]1COc2c(N3CCN(C)CC3)c(F)cc3c(=O)c(C(=O)O)cn1c23`: 89.5% (inactive).
`O=C(C1CCN(c2cc(-n3cccc3)ncn2)CC1)N1CCc2ccccc2C1` came in with an IC50 in assay [1] of 62.1 µM. The IC90 in assay [2] came to 91.5 µM. In addition, the percent growth in assay [3] is 3.17% (active).
Compound `Cc1ccc(NC(=O)CC2COc3ccccc3O2)cc1Cl` (stereo unspecified) displayed an IC50 in assay [1] of 51.9 µM. The IC90 in assay [2] came out at 91.3 µM. In assay [3], the percent growth was 1.24% (active).
The compound `c1csc(-c2cnc3sc(NCC4CCOCC4)nn23)c1` came in with a concentration for half-maximal inhibition (IC50) in assay [1] of 62.6 µM. The IC90 in assay [2] turned out to be 95.5 µM. In addition, the percent growth in assay [3] is 4.52% (active).
`CCOC(=O)NC(=O)c1ccsc1NC(=O)c1nc2ccccc2s1`: the percent growth in assay [3] was 78.6% (inactive).
In the case of `c1ccc(-c2nc(NC3CCCCC3)cc(C3CC3)n2)nc1`, the IC50 in assay [1] turned out to be 10.3 µM. Besides, in assay [2], the IC90 was 18.8 µM. For the same compound, the percent growth in assay [3] was 2.69% (active).
Consider `Clc1cccc(C(c2ccc(CN3CCNCC3)cc2)n2ccnc2)c1` (stereo unspecified), for which the percent growth in assay [3] is 115% (inactive).
As to `CC(=O)NC[C@H]1CN(c2ccc(N3CCSCC3)c(F)c2)C(=O)O1`, the percent growth in assay [3] was 94.5% (inactive).
Still for that read-out and setting: next, `Clc1cccc(CO[C@H]2CCc3ccccc3[C@@H]2n2ccnn2)c1`: 64.8% (inactive); `COc1ccc(-c2cncc3ccc(C(=O)NCCCn4ccnc4)nc23)cc1`: 109% (inactive).
For `Cc1ccc(NC(=O)c2cc(S(=O)(=O)NC(C)(C)C)ccc2C)nc1`, the percent growth in assay [3] was 78.4% (inactive).
For `CC(=O)Oc1ccccc1C(=O)Nc1ncc([N+](=O)[O-])s1`, in assay [3], the percent growth was 104% (inactive).
